Hit rate of the full screen: of about 5,500 compounds, about 2,000 (36%) were called active. Not shown: some 18% with an inconclusive outcome. No stated cut-off is given here; in the data, active means normalized growth mostly below about 0.91 (no sharp cut-off); inconclusive means no clear call, values can overlap the other calls; inactive means mostly above about 0.92. The list shows a part of the results.
Assay: chemical genetic growth profiling, strain panel (AID 1159580);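 further: tested at 20 µM; growth read once vehicle control cultures reached saturation at 30 °C; 1 = growth at the plate median or of vehicle wells; lower values mean less growth of the strain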
Conditions: growth OD

Measured: normalized growth

CCC1(c2ccccc2)C(=O)NCNC1=O
inactive: S. cerevisiae deletion strains, locus YJR075W, strain HOC1, hits give low values 1.01 | S. cerevisiae deletion strains, locus YKL009W, strain mrt4, hits give low values 0.998 | S. cerevisiae deletion strains, locus YKL068W, hits give low values 0.997 | S. cerevisiae deletion strains, locus YKL085W, strain MDH1 (second series), hits give low values 0.996 | S. cerevisiae deletion strains, locus YKL085W, strain MDH1, hits give low values 0.996 | S. cerevisiae deletion strains, locus YKL160W, strain elf1, hits give low values 1.02 | S. cerevisiae deletion strains, locus YKL190W, strain CNB1, hits give low values 1.01 | S. cerevisiae deletion strains, locus YKR001C, strain vps1, hits give low values 0.995 | S. cerevisiae deletion strains, locus YKR026C, strain gcn3, hits give low values 0.978 | S. cerevisiae deletion strains, locus YKR091W, strain srl3, hits give low values 0.999 | S. cerevisiae deletion strains, locus YLL001W, strain dnm1, hits give low values 1.02 | S. cerevisiae deletion strains, locus YLL026W, hits give low values 1 | S. cerevisiae deletion strains, locus YLL041C, strain sdh2, hits give low values 1.01 | S. cerevisiae deletion strains, locus YLR027C, strain aat2, hits give low values 1.01 | S. cerevisiae deletion strains, locus YLR039C, strain RIC1, hits give low values 0.971 | S. cerevisiae deletion strains, locus YLR058C, strain SHM2, hits give low values 1.01 | S. cerevisiae deletion strains, locus YLR102C, strain apc9, hits give low values 0.996 | S. cerevisiae deletion strains, locus YLR113W, strain HOG1, hits give low values 0.993 | S. cerevisiae deletion strains, locus YLR221C, strain rsa3, hits give low values 1.01 | S. cerevisiae deletion strains, locus YLR258W, strain gsy2, hits give low values 1.01 | S. cerevisiae deletion strains, locus YLR262C, strain YPT6 (second series), hits give low values 1.03 | S. cerevisiae deletion strains, locus YLR262C, strain YPT6, hits give low values 0.995 | S. cerevisiae deletion strains, locus YLR268W, strain sec22, hits give low values 0.981 | S. cerevisiae deletion strains, locus YLR320W, strain mms22, hits give low values 1.02 | S. cerevisiae deletion strains, locus YLR330W, strain CHS5, hits give low values 1.01 | S. cerevisiae deletion strains, locus YLR342W, strain FKS1 (second series), hits give low values 1.01 | S. cerevisiae deletion strains, locus YLR342W, strain FKS1, hits give low values 1.03 | S. cerevisiae deletion strains, locus YLR357W, strain rsc2, hits give low values 1.02 | S. cerevisiae deletion strains, locus YLR370C, strain arc18, hits give low values 1.01 | S. cerevisiae deletion strains, locus YLR371W, strain rom2, hits give low values 1 | S. cerevisiae deletion strains, locus YLR384C, strain iki3, hits give low values 1.01 | S. cerevisiae deletion strains, locus YLR418C, strain cdc73, hits give low values 0.992 | S. cerevisiae deletion strains, locus YML016C, strain PPZ1, hits give low values 1 | S. cerevisiae deletion strains, locus YML032C, strain rad52, hits give low values 0.992 | S. cerevisiae deletion strains, locus YML120C, strain ndi1, hits give low values 1.01 | S. cerevisiae deletion strains, locus YML124C, strain tub3, hits give low values 0.995 | S. cerevisiae deletion strains, locus YMR058W, strain fet3, hits give low values 0.995 | S. cerevisiae deletion strains, locus YMR078C, strain ctf18, hits give low values 1 | S. cerevisiae deletion strains, locus YMR125W, strain sto1, hits give low values 0.979 | S. cerevisiae deletion strains, locus YMR129W, hits give low values 0.99 | S. cerevisiae deletion strains, locus YMR205C, strain PFK2, hits give low values 1.02 | S. cerevisiae deletion strains, locus YMR223W, strain ubp8, hits give low values 0.995 | S. cerevisiae deletion strains, locus YMR231W, strain pep5, hits give low values 1.01 | S. cerevisiae deletion strains, locus YMR263W, strain SAP30, hits give low values 0.982 | S. cerevisiae deletion strains, locus YMR307W, strain GAS1, hits give low values 0.998 | S. cerevisiae deletion strains, locus YNL067W, strain RPL9B, hits give low values 1.01 | S. cerevisiae deletion strains, locus YNL071W, strain lat1, hits give low values 1 | S. cerevisiae deletion strains, locus YNL128W, strain TEP1, hits give low values 1.02 | S. cerevisiae deletion strains, locus YNL153C, strain GIM3, hits give low values 1.13 | S. cerevisiae deletion strains, locus YNL175C, strain NOP13, hits give low values 0.997 | S. cerevisiae deletion strains, locus YNL183C, strain NPR1, hits give low values 0.975 | S. cerevisiae deletion strains, locus YNL197C, strain WHI3, hits give low values 0.976 | S. cerevisiae deletion strains, locus YNL209W, strain ssb2, hits give low values 1.01 | S. cerevisiae deletion strains, locus YNL224C, strain SQS1, hits give low values 1 | S. cerevisiae deletion strains, locus YNL233W, strain BNI4, hits give low values 1 | S. cerevisiae deletion strains, locus YNL248C, strain rpa49, hits give low values 1.01 | S. cerevisiae deletion strains, locus YNL250W, strain rad50, hits give low values 0.998 | S. cerevisiae deletion strains, locus YNL271C, strain bni1, hits give low values 0.993 | S. cerevisiae deletion strains, locus YNL298W, strain CLA4, hits give low values 1.01 | S. cerevisiae deletion strains, locus YNL307C, strain MCK1, hits give low values 0.995 | S. cerevisiae deletion strains, locus YNL322C, strain KRE1 (second series), hits give low values 1.01 | S. cerevisiae deletion strains, locus YNL322C, strain KRE1, hits give low values 1 | S. cerevisiae deletion strains, locus YNR049C, strain mso1, hits give low values 1 | S. cerevisiae deletion strains, locus YNR052C, strain pop2, hits give low values 0.998 | S. cerevisiae deletion strains, locus YOL006C, strain TOP1, hits give low values 0.989 | S. cerevisiae deletion strains, locus YOL012C, strain htz1 0.947 | S. cerevisiae deletion strains, locus YOL147C, strain pex11, hits give low values 0.988 | S. cerevisiae deletion strains, locus YOR001W, strain rrp6, hits give low values 0.981 | S. cerevisiae deletion strains, locus YOR061W, strain CKA2, hits give low values 1 | S. cerevisiae deletion strains, locus YOR069W, strain VPS5, hits give low values 1.01 | S. cerevisiae deletion strains, locus YOR070C, strain gyp1, hits give low values 1.01 | S. cerevisiae deletion strains, locus YOR080W, strain dia2, hits give low values 1.01 | S. cerevisiae deletion strains, locus YOR083W, strain WHI5 (second series), hits give low values 1 | S. cerevisiae deletion strains, locus YOR083W, strain WHI5, hits give low values 1.02 | S. cerevisiae deletion strains, locus YOR106W, strain vam3, hits give low values 1.01 | S. cerevisiae deletion strains, locus YOR136W, strain idh2, hits give low values 1 | S. cerevisiae deletion strains, locus YOR144C, strain elg1, hits give low values 0.992 | S. cerevisiae deletion strains, locus YOR184W, strain ser1, hits give low values 1.01 | S. cerevisiae deletion strains, locus YOR231W, strain MKK1, hits give low values 1 | S. cerevisiae deletion strains, locus YOR265W, strain rbl2, hits give low values 1 | S. cerevisiae deletion strains, locus YOR270C, strain vph1, hits give low values 1.02 | S. cerevisiae deletion strains, locus YOR290C, strain snf2, hits give low values 1.01 | S. cerevisiae deletion strains, locus YOR316C, strain cot1, hits give low values 0.996 | S. cerevisiae deletion strains, locus YPL051W, strain arl3, hits give low values 1.01 | S. cerevisiae deletion strains, locus YPL055C, strain LGE1, hits give low values 1.01 | S. cerevisiae deletion strains, locus YPL078C, strain atp4, hits give low values 0.994 | S. cerevisiae deletion strains, locus YPL106C, strain sse1, hits give low values 1.01 | S. cerevisiae deletion strains, locus YPL240C, strain hsp82, hits give low values 0.992 | S. cerevisiae deletion strains, locus YPL241C, strain CIN2, hits give low values 1.01 | S. cerevisiae deletion strains, locus YPL256C, strain CLN2, hits give low values 1 | S. cerevisiae deletion strains, locus YPR119W, strain clb2, hits give low values 0.996 | S. cerevisiae deletion strains, locus YPR141C, strain kar3, hits give low values 0.989 | S. cerevisiae deletion strains, locus YPR163C, strain tif3, hits give low values 0.994 | S. cerevisiae deletion strains, locus YPR167C, strain met16, hits give low values 0.995 | S. cerevisiae deletion strains, strain wtn01, hits give low values 0.991 | S. cerevisiae strains, strain wild type, hits give low values 1.01

— PubChem BioAssay AID1159580 (chemical genetic matrix, 2015)
